Records with an inconclusive call do not appear. Calls of active or inactive are those of the source. Unless noted, calls follow the shape of the dose curve; as a rule, active = well fitted curve in the direction sought with a large enough effect; inconclusive = small, poorly fitted or top-dose-only effect, or another doubt; inactive = no such curve, though single readings can be large; an effect the other way counts as inactive or inconclusive.
Key:
[1] = HepG2 viability counterscreen (readout 1: protease activity) against the NCATS DSHEA and TCM libraries (AID 1794841);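 also: cells exposed to compounds for about 24 h before the protease read; 0% is about no effect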
Summary of the method: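 Same wells read twice: first fluorescence from cleaved GF-AFC substrate (25 uM final, 30 min, 37C) for live-cell protease, then CellTiter-Glo luminescence after 30 min at room temperature for ATP. HepG2 cells were exposed ~24 h to substances.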

[2] = target: Glutathione peroxidase 1 (Homo sapiens) (UniProt P07203); test: Primary qHTS Assay for Inhibitors of Recombinant Selenoprotein Glutathione Peroxidase 1 (GPX1) (AID 1845191); also: nearly all actives have a fitted effect of over 65% in size
Glutathione peroxidase 1 (Homo sapiens), sequence (P07203 whole entry, looked up): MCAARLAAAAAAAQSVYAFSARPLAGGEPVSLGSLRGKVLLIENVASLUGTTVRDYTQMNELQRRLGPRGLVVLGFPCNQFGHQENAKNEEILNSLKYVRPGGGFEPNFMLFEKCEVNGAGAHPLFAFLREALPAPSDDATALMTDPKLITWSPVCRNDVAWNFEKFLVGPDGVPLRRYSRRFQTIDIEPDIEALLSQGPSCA
Summary of the method: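 GPX1 10 nM, GR 100 nM, GSH 1 mM, NADPH 0.5 mM, CHP 0.5 mM (final). 30-min cpd preincubation, RT. Ex340/Em450 read t=0, t=15 min.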

[3] = target: Phospholipid hydroperoxide glutathione peroxidase GPX4 (Homo sapiens) (UniProt P36969); test: Primary qHTS Assay for Inhibitors of Recombinant Selenoprotein Glutathione Peroxidase 4 (GPX4) (AID 1845192); also: nearly all actives have a fitted effect of over 65% in size; as to activity change, negative = inhibition: series mostly up to about 50 µM; % is scaled to controls: 0 for no effect and ±100 for the full control effect
Phospholipid hydroperoxide glutathione peroxidase GPX4 (Homo sapiens), sequence (P36969 whole entry, looked up): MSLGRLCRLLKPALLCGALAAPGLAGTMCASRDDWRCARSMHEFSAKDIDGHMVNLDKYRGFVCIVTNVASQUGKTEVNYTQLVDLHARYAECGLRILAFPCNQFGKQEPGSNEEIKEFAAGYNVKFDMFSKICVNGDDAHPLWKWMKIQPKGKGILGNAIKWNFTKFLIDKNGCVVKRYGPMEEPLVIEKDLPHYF
Summary of the method: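 qHTS, GR-coupled: GPX4 200 nM + cpd 30 min RT → GSH 1 mM, NADPH 0.5 mM, GR 100 nM → CHP 0.5 mM start; fluor 340/450 at t0 and t15 min; no-enzyme wells as control.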

[4] = target: Luciferin 4-monooxygenase (Photinus pyralis) (UniProt P08659); test: Primary firefly luciferase (FLuc) qHTS assay for identification of artifact compounds. (AID 1845220); also: nearly all actives have a fitted effect of over 60% in size;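 as to activity change, negative = inhibition: series mostly up to about 54 µM; plate controls were DMSO vehicle for no effect and no enzyme for full effect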
Summary of the method: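 In this counter-screen for luciferase artifacts, test compounds met substrate (10 uM each luciferin and ATP) before 10 nM enzyme started the reaction. Light output was measured 5 min later.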

[5] = test system: Nanoluciferase (engineered Oplophorus gracilirostris luciferase); test: Primary Nanoluciferase (NLuc) qHTS assay for identification of artifact compounds. (AID 1845222);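 also: NLuc secreted into diluted conditioned medium of S16 cells; series mostly up to about 54 µM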
Summary of the method: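 Using secreted nanoluciferase in S16 culture medium (0.22 um filtered, 1:55 dilution), compounds were preincubated 15 min at RT. Signal was generated with Nano-Glo reagent (1:100) over 5 min.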

[6] = Primary redox qHTS assay for identification of artifact compounds. (AID 1845223);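 also: 0% = DMSO and 100% = reference compound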
Summary of the method: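 Redox-cycling detection via DTT (250 uM final) oxidation coupled to Amplex Red (25 uM)/HRP (250 mU/mL) in HBSS. 15 min preincubation plus 30 min after DTT, room temperature. Ex/Em 525/598 nm; 4-parameter Hill fit against DMSO and 10 uM DA3003.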

[7] = target: Cytochrome P450 3A4 (Homo sapiens) (UniProt P08684); test: qHTS for inhibitors of CYP3A4 against the NCATS DSHEA and TCM libraries (AID 1919971);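 also: % is scaled to controls: 0 for no effect and ±100 for the full control effect; inhibition lowers luminescence from luciferin made by CYP3A4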
Cytochrome P450 3A4 (Homo sapiens), sequence (P08684 whole entry, looked up, canonical isoform): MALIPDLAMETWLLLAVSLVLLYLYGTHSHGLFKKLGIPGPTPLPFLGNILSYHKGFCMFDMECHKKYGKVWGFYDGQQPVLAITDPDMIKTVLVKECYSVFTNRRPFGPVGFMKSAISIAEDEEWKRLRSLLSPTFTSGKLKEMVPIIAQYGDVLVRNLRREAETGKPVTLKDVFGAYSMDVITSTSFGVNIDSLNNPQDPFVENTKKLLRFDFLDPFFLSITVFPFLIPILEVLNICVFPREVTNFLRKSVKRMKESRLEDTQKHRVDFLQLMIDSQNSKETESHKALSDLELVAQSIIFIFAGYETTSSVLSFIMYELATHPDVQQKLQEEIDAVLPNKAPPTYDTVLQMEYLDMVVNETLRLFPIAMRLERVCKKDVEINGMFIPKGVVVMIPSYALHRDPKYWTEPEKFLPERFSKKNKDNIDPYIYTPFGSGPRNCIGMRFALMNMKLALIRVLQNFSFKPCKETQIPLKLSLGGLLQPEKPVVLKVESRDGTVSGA
Summary of the method: (§1)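 Concentration-response screening with isoform-matched pro-luciferin substrates. The CYP reaction was initiated by NADPH regenerating solution and ran 30-45 min in darkness at room temperature.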

[8] = target: Cytochrome P450 2D6 (Homo sapiens) (UniProt P10635); test: qHTS for inhibitors of CYP2D6 against the NCATS DSHEA and TCM libraries (AID 1919972); also: % is scaled to controls: 0 for no effect and ±100 for the full control effect
Cytochrome P450 2D6 (Homo sapiens), sequence (P10635 whole entry, looked up): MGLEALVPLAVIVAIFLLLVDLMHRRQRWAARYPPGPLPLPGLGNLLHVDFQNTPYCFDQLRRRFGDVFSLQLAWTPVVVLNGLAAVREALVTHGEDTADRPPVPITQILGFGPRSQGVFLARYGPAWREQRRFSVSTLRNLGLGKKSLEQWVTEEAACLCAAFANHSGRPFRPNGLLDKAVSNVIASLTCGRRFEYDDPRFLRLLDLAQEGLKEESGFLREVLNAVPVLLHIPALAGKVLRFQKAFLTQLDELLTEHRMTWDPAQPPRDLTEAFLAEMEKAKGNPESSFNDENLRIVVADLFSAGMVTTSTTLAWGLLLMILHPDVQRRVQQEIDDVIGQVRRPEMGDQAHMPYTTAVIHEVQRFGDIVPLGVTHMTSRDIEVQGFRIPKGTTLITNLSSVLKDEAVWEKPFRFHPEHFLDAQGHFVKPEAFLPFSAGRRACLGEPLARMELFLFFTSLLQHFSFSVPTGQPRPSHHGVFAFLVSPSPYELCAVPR
Summary of the method: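 CYP2D6 enzyme with pro-luciferin substrate in manufacturer buffer (typically 100 mM KPO4), preincubated 15 min RT with substances (most at 19.5 nM upward); NADPH regeneration system (1x) started 30–45 min RT reaction; P450-Glo luminescence read after 30 min; quinidine as intraplate control.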

[9] = target: Cytochrome P450 2C19 (Homo sapiens) (UniProt P33261); test: qHTS for inhibitors of CYP2C19 against the NCATS DSHEA and TCM libraries (AID 1919974);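 also: luminescence from luciferin released by CYP2C19 oxidation of a pro-luciferin substrate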; also: potency is read from the fitted curve at half-maximal effect
Cytochrome P450 2C19 (Homo sapiens), sequence (P33261 whole entry, looked up): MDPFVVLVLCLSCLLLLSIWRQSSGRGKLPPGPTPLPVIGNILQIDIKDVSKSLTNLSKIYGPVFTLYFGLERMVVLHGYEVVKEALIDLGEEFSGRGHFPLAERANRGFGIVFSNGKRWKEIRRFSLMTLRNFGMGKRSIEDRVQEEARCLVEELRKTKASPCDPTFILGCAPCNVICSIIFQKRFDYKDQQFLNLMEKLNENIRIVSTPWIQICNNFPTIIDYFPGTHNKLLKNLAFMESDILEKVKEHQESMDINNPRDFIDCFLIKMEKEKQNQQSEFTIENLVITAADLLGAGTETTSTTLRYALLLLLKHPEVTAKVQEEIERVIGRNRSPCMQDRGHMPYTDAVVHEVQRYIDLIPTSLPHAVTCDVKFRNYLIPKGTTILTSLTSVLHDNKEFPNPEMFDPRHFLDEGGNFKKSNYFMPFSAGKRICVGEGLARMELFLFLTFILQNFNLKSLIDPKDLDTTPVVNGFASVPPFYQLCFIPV
Summary of the method: as §1

[10] = KB-3-1 P-gp reporter qHTS against the NCATS DSHEA and TCM libraries (AID 1919975); also: 0% is about no effect
Summary of the method: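 KB-3-1 parental line, 1536-well qHTS: cells seeded, ~4 h attachment, pintool compound addition, ~72 h at 37C, then CellTiter-Glo, 30 min RT, luminescence. Concentration-response format.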

[11] = target: Cytochrome P450 1A2 (Homo sapiens) (UniProt P05177); test: qHTS for inhibitors of CYPIA2 against the NCATS DSHEA and TCM libraries (AID 1919976);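 also: light from luciferin formed by CYP1A2 from a pro-luciferin substrate; series mostly up to about 37 µM; % is scaled to controls: 0 for no effect and ±100 for the full control effect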
Cytochrome P450 1A2 (Homo sapiens), sequence (P05177 whole entry, looked up): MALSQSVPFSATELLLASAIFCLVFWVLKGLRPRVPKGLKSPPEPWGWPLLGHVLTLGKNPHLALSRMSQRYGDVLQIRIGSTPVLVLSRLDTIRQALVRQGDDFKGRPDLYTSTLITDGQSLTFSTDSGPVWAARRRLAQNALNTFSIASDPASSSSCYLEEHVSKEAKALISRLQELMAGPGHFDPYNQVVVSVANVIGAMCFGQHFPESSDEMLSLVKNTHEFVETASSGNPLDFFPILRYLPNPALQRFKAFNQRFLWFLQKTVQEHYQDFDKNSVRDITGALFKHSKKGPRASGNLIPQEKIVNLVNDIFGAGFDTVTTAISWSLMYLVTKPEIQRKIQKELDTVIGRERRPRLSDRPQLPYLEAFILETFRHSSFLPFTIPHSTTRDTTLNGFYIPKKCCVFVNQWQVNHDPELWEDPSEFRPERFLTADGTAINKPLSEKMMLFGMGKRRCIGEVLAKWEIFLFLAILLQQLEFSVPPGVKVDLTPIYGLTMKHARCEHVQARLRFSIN
Summary of the method: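 Enzyme and pro-luciferin substrate, or substrate alone as no-enzyme background, are pre-incubated with test samples for 15 min at room temperature. NADPH regeneration system (1x final) initiates a 30-45 min dark reaction; luciferase detection reagent follows before luminescence reading.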

[12] = qHTS Counterscreen for compound interference against the NCATS DSHEA and TCM libraries (AID 1919978); details: firefly luciferase detection reagent interference, luminescence;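 also: compounds preincubated with 1 µM D-luciferin or buffer before detection reagent; % of control where 0% means no effect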
Summary of the method: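 Compounds, titrated from 19.5 nM to 39.8 uM final, were pinned onto 1 uM D-luciferin or plain 100 mM potassium phosphate. After 15 min at room temperature, luciferin detection reagent was added for 30 min before the luminescence read.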

[13] = Dual reporter qHTS for agonist of Pregnane X Receptor (hPXR) against the NCATS DSHEA and TCM libraries: Fluorescence readout (AID 1920058); also: 0% is about no effect
Summary of the method: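 Cells were plated at 2000 per well and allowed to attach for 5 h. Test substances were pinned in and incubated roughly 24 h. CellTiter-Fluor was then added and fluorescence measured after 1 h.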

[14] = target: Nuclear receptor subfamily 1 group I member 2 (Homo sapiens) (UniProt O75469); test: Dual reporter qHTS for agonist of Pregnane X Receptor (hPXR) against the NCATS DSHEA and TCM libraries: Luminescence readout (AID 1920059); also: 0% is about no effect
Nuclear receptor subfamily 1 group I member 2 (Homo sapiens), sequence (O75469 whole entry, looked up): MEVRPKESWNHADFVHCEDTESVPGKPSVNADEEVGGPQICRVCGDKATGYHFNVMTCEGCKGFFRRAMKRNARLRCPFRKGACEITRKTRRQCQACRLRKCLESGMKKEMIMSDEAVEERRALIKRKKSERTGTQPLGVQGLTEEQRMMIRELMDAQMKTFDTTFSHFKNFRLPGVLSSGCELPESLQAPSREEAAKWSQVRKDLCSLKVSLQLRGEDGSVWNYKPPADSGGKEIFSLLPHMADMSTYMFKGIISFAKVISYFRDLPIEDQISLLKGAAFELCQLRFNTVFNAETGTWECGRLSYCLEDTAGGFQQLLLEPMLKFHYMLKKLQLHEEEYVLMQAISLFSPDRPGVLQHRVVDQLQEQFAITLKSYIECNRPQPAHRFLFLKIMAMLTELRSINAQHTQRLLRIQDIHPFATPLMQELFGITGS
Summary of the method: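 hPXR-LucHepG2 cells in phenol red-free DMEM with 5% charcoal-stripped FBS, 2000 cells/well, attached 5 h, then exposed 24 h at 37C to compounds; rifampicin as positive agonist control (2.8 nM–92 uM). Luciferase luminescence read.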

[15] = target: Nuclear receptor subfamily 1 group I member 2 (Homo sapiens) (UniProt O75469); test: Dual reporter qHTS for antagonist of Pregnane X Receptor (hPXR) against the NCATS DSHEA and TCM libraries: Luminescence Readout (AID 1920060);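 also: HepG2 cells carrying hPXR luciferase reporter stimulated with rifampicin at 2 µM; 0% is about no effect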
Summary of the method: (§2)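 HepG2 hPXR-Luc, 2000 cells/well, charcoal-stripped FBS medium; 5 h attach; RIF 2 uM final; 24 h 37C/5% CO2; CellTiter-Fluor 1 h, fluor 405/540; ONE-Glo 30 min RT, lum.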

[16] = Dual reporter qHTS for antagonist of Pregnane X Receptor (hPXR) against the NCATS DSHEA and TCM libraries: Fluorescence Readout (AID 1920061); also: 0% is about no effect
Summary of the method: as §2

[17] = Primary fluorescence-based thiol-reactive (MSTI) qHTS assay for identification of artifact compounds. (AID 1845221); also: nearly all actives have a fitted effect of over 65% in size; also: potency is read from the fitted curve at half-maximal effect;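 as to activity change, negative = thiol reactive: series mostly up to about 54 µM; thiol-reactive compounds lower the probe fluorescence signal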
Summary of the method: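 MSTI probe at 4 uM final in 2% DMSO/PBS pH 7.4; compounds, 1 h at room temperature in dark. Fluorescence Ex/Em 525/598 nm, normalised to Acetyl-MSTI and MSTI, fitted to 4-parameter Hill.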

[18] = target: Metallo-beta-lactamase type 2 (Klebsiella pneumoniae) (UniProt C7C422); test: qHTS to identify inhibitors of the New Delhi Metallo-beta-lactamase (NDM): assay validation screen against the NCATS LOPAC Collection (AID 1794843);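 also: nitrocefin turnover by NDM-1 measured as 485 nm absorbance at plateau; series mostly up to about 38 µM; % is scaled to controls: 0 for no effect and ±100 for the full control effect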
Metallo-beta-lactamase type 2 (Klebsiella pneumoniae), sequence (C7C422 whole entry, looked up): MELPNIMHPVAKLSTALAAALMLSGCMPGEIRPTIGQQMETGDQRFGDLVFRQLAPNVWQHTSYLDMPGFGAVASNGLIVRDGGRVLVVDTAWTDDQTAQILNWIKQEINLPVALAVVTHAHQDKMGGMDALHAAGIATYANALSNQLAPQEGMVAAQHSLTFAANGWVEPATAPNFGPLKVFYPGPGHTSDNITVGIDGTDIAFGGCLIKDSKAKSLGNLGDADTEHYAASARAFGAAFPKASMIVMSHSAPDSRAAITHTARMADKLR
Summary of the method: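 Enzyme 2 nM final, 50 mM HEPES pH 7.0, 1 uM ZnSO4, 0.01% Tween20; cpds in DMSO, preincub w/ enzyme; + nitrocefin (50 uM stock); A485 at plateau; no-enzyme column as blank.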

[19] = qHTS drug screen for cell cycle checkpoint inhibitors in PARPi-resistant BRCA-mutant ovarian cancer cell lines. (AID 1963452; calls by dose curve); details: PEO1/OlaR viability, CellTiter-Glo luminescence, 96 h, stronger effect = lower value
Summary of the method: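 PEO1, PEO4 and PEO1/OlaR ovarian cancer cells, 600 per well, exposed 96 h at 37C to a dilution series. Viability read by CellTiter-Glo luminescence, normalized to DMSO and empty wells; activity summarized as Z-AUC.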

CC1CC[C@]2(C(=O)O)CC[C@]3(C(=O)O)C(=CCC4[C@@]5(C)CC[C@H](OC6OC(C)C(O)C(OC7OC(CO)C(O)C(O)C7O)C6O)C(C)(C)C5CC[C@]43C)C2C1C (stereo not given in full)
inactive: outcome [1] | Potency [2] | Potency [3] | Potency [4] | Potency [5] | Potency [6] | outcome [7] | outcome [8] | Potency [9] | outcome [10] | Potency [11] | max response [12] -1.38% | outcome [13] | outcome [14] | outcome [15] | outcome [16]

CC1CCC2(CO)C(C(=O)O)=CCCC2C1(C)CCc1ccoc1 (stereo not given)
inactive: Potency [2] | Potency [3] | Potency [4] | Potency [17] | Potency [5]

C[C@@]12CC[C@@H]3[C@@](CC[C@H]4[C@@]3(C)CCC[C@@]4(C)C(=O)O)(CC1=O)C2
active: Potency [9] 14.1 µM
inactive: outcome [1] | Potency [2] | Potency [3] | Potency [4] | Potency [17] | Potency [5] | Potency [6] | outcome [8] | outcome [10] | Potency [11] | max response [12] 0.713% | outcome [13] | outcome [14] | outcome [15] | outcome [16]

CC[C@]1(O)CC2CN(CCc3c([nH]c4ccccc34)[C@@](C(=O)OC)(c3cc4c(cc3OC)N(C)[C@H]3[C@@](O)(C(=O)OC)[C@H](OC(C)=O)[C@]5(CC)C=CCN6CC[C@]43[C@@H]65)C2)C1 (stereo not given in full)
inactive: outcome [18] | Potency [2] | Potency [3] | Potency [17] | Potency [5] | Z-AUC [19] -0.152
-0.893: Z-AUC ([19]; measured here: PEO4 Z-AUC)
-1.01: Z-AUC ([19]; measured here: PEO1 parental Z-AUC)

CC[C@H](CO)Nc1nc(NCc2ccc(-c3ccccn3)cc2)c2ncn(C(C)C)c2n1
inactive: Potency [2] | Potency [3] | Potency [4] | Potency [17] | Potency [5]

CC1OC(OC2CCC3(C)C(CCC4(C)C3CC=C3C5CC(C)(C)CCC5(C(=O)OC5OC(CO)C(O)C(O)C5O)CCC34C(=O)O)C2(C)C)C(O)C(O)C1O (stereo not given)
inactive: Potency [2] | Potency [3] | Potency [4] | Potency [17] | Potency [5]

COc1cc(C)c(C(=O)Oc2cc(C)c(C(=O)Oc3cc(C)c(C(=O)NC(C)C(=O)O)c(O)c3)c(O[C@@H]3O[C@H](CO)[C@@H](O)[C@H](O)[C@H]3OC(C)=O)c2)c(OC)c1 (stereo not given in full)
inactive: Potency [2] | Potency [3] | Potency [4] | Potency [17] | Potency [5]

COC(=O)[C@@]1(c2ccc(C)cc2)C[C@H]1CN1CCC(O)(c2ccccc2)CC1
inactive: Potency [2] | Potency [3] | Potency [4] | Potency [17] | Potency [5]

CC(=O)OC1C(O)CC2(C)C(CCC(C)C23Cc2c(O)cc(CO)c(C=O)c2O3)C1(C)C (stereo not given)
inactive: Potency [2] | Potency [3] | Potency [4] | Potency [17] | Potency [5]

CC1(C)CCC2(C(=O)OC3OC(CO)C(O)C(O)C3O)CCC3(C)C(=CCC4C5(C)CCC(OC6OC(C(=O)O)C(OC7OC(CO)C(O)C(O)C7O)C(OC7OC(CO)C(O)C(O)C7O)C6O)C(C)(C)C5CCC43C)C2C1 (stereo not given)
inactive: Potency [2] | Potency [3] | activity change, negative = inhibition [4] -0.248% [at 11.6 µM] | activity change, negative = thiol reactive [17] 123% [at 11.5 µM] | activity, negative = inhibition [5] 1.02% [at 11.6 µM]

CC(=O)OC[C@H]1O[C@H](O[C@]2(CO)O[C@H](CO)[C@@H](OC(=O)/C=C/c3ccccc3)[C@@H]2O)[C@H](O)[C@@H](O)[C@@H]1O
inactive: Potency [2] | Potency [3] | Potency [4] | Potency [5]
active: Potency [17] 4.62 µM

C=CC(C)(C)C12C=C(OC)C(=O)N3C(C(C)C)C(=O)NC31N(OC)c1ccccc12 (stereo not given)
inactive: Potency [2] | Potency [3] | Potency [4] | Potency [17] | Potency [5]

CC(=O)O[C@@H]1[C@@H](O)[C@H](O[C@H]2CC[C@]34C[C@]35CC[C@]3(C)[C@@H]([C@@]6(C)CC[C@@H](C(C)(C)O)O6)[C@@H](O)C[C@@]3(C)[C@@H]5C[C@H](O[C@@H]3O[C@H](CO)[C@@H](O)[C@H](O)[C@H]3O)[C@H]4C2(C)C)OC[C@H]1O
inactive: Potency [2] | Potency [3] | Potency [4] | Potency [17] | Potency [5]

COC(=O)N1CCC(n2ncc3c(N4CCOCC4)nc(-c4ccc(NC(=O)Nc5ccc(CO)cc5)cc4)nc32)CC1
inactive: Potency [2] | Potency [3] | Potency [4] | Potency [17] | Potency [5]

Cc1cc2c(c(=O)[nH]1)OC(C(O)CC(C)C)O2 (stereo not given)
inactive: Potency [2] | Potency [3] | Potency [4] | Potency [17] | Potency [5]

C[C@@H]1C(=O)O[C@H]2[C@H](O)C34[C@H]5C[C@@H](C(C)(C)C)C36[C@@H](OC(=O)[C@@H]6O)O[C@@]4(C(=O)O5)[C@@]12O (stereo not given in full)
inactive: Potency [2] | Potency [3] | Potency [4] | Potency [17] | Potency [5]

From PubChem BioAssay (NCATS)
